# Source: PMC7862700, “An all-to-all approach to the identification of sequence-specific readers for epigenetic DNA modifications on cytosine”
# Legend:
# Assay in all cases: DAPPL (digital affinity profiling via proximity ligation, sequencing); 10 mM Tris-HCl pH 7.5, 50 mM NaCl, 1 mM DTT, 4% glycerol, room temperature, 30 min; GST-TFs on glutathione beads, 16-mer random dsDNA library, 0.1% formaldehyde crosslink after washing; high values mean tight binding
# Conditions in all cases: protein: recombinant; tags: N-terminal GST; dsDNA, one strand shown
# [1] = molecular target: T1, FLI1 (Homo sapiens, UniProt Q01543 1-452)
# T1 sequence: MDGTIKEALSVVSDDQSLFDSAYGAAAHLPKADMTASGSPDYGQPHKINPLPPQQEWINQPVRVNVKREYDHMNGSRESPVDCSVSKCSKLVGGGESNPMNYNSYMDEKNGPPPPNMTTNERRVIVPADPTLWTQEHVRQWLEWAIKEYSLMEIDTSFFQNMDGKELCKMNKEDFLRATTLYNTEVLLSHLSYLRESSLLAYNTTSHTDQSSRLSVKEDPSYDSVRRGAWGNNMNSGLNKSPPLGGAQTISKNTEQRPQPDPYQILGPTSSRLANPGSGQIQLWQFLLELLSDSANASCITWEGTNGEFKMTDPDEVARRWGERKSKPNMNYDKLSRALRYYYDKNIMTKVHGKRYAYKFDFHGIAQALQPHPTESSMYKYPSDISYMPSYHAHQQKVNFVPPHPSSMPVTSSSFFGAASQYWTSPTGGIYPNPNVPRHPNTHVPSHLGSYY
# Procedure, shortened: (§1)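 Human transcription factors fused to GST were expressed in yeast, captured on glutathione beads, given DNA barcodes and pooled with a GST-only negative control. Pools were incubated with 200 nmole of a 16-mer random double-stranded DNA library in Tris/NaCl/DTT/glycerol buffer at room temperature for 30 min. They were then washed, crosslinked with 0.1% formaldehyde, proximity-ligated (BsaI/T4 ligase, 1 h, 37 °C), PCR-amplified and sequenced on an Illumina NextSeq500. Binding signal is each 6-mer's read frequency for a factor divided by its frequency for the GST control.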
# [2] = molecular target: T2, ELK1 (Homo sapiens, UniProt P19419 1-428)
# T2 sequence: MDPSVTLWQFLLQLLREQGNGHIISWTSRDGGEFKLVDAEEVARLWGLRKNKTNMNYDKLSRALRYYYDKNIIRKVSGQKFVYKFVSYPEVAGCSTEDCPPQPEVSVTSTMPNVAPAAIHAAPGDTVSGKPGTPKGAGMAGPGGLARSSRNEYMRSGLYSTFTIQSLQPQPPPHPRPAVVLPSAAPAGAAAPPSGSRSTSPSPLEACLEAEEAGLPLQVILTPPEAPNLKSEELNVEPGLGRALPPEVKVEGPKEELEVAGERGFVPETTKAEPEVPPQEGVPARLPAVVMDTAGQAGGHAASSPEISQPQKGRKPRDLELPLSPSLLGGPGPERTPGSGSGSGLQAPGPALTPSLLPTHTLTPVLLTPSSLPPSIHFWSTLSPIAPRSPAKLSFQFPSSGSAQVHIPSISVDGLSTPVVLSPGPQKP
# Procedure, shortened: as §1
# [3] = molecular target: T3, GABPA (Homo sapiens, UniProt Q06546 1-454)
# T3 sequence: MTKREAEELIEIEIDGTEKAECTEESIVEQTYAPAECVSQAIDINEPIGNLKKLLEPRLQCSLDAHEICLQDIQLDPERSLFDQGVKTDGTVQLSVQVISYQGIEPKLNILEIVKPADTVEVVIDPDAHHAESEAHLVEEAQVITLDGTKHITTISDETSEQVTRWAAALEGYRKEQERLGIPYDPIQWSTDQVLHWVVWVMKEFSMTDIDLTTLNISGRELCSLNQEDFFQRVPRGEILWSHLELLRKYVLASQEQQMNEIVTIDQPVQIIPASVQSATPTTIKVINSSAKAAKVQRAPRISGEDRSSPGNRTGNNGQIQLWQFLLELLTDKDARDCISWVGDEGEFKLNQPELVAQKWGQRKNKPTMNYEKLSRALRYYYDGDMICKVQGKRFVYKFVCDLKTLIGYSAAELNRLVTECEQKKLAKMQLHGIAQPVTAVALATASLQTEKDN
# Procedure, shortened: as §1
# [4] = molecular target: ELF1 (Homo sapiens, UniProt P32519 1-619)
# Procedure, shortened: as §1
# [5] = molecular target: T4, EHF (Homo sapiens, UniProt Q9NZC4 1-300)
# T4 sequence: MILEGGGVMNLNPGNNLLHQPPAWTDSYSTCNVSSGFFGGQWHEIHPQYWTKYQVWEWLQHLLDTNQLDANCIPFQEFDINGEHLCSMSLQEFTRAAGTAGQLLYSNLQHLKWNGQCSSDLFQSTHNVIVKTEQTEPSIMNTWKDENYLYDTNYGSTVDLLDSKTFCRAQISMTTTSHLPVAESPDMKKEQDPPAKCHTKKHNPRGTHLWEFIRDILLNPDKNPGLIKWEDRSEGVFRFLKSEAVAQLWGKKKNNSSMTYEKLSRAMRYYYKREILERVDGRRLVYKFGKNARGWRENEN
# Procedure, shortened: as §1
# [6] = molecular target: SPIB (Homo sapiens, UniProt Q01892 1-262)
# Procedure, shortened: as §1
# [7] = molecular target: T5, ELK3 (Homo sapiens, UniProt P41970 1-407)
# T5 sequence: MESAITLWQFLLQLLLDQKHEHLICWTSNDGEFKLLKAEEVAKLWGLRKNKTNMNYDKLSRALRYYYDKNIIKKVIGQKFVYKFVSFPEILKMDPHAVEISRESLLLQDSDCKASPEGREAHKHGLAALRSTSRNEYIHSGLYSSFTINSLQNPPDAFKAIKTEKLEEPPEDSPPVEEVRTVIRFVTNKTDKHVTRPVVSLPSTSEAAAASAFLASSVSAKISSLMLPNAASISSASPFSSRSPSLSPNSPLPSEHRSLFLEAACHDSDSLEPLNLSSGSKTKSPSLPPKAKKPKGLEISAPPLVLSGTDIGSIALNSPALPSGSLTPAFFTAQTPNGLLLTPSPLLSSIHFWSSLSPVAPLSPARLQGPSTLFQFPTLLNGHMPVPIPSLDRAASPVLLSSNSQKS
# Procedure, shortened: as §1
# [8] = molecular target: T6, SPIC (Homo sapiens, UniProt Q8N5J4 1-248)
# T6 sequence: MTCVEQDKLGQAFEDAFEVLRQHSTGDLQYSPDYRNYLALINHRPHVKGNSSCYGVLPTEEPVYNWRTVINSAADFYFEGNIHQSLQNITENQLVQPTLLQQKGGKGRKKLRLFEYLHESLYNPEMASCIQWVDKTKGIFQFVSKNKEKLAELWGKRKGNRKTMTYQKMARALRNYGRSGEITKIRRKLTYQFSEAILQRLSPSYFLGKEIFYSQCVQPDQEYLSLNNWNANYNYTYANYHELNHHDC
# Procedure, shortened: as §1
# [9] = molecular target: ELF4 (Homo sapiens, UniProt Q99607 1-663)
# Procedure, shortened: as §1
# [10] = molecular target: T7, ELK4 (Homo sapiens, UniProt P28324-2 1-405)
# T7 sequence: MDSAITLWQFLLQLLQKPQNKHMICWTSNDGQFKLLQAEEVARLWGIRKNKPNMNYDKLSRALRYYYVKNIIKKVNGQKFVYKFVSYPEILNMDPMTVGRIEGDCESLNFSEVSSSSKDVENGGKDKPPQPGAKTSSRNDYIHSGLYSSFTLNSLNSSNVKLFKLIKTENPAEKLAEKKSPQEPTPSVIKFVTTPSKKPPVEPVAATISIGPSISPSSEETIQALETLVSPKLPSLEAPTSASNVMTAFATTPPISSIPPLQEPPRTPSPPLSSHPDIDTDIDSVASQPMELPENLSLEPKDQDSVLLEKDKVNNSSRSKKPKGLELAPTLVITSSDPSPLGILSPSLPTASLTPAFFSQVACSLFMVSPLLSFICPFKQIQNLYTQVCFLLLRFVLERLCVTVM
# Procedure, shortened: as §1
# [11] = molecular target: T8, ELF3 (Homo sapiens, UniProt P78545 1-371)
# T8 sequence: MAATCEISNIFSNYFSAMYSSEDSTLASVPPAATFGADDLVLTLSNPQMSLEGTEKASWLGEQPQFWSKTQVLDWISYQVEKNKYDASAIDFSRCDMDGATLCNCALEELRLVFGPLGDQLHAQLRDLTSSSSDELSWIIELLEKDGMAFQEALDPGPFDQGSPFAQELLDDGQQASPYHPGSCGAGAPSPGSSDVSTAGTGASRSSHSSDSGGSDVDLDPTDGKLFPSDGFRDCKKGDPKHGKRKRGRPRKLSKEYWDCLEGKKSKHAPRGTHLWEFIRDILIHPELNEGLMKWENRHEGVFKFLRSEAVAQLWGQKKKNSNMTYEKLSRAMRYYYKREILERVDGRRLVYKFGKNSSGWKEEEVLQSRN
# Procedure, shortened: as §1
# [12] = molecular target: ETV1 (Homo sapiens, UniProt P50549 1-477)
# Procedure, shortened: as §1
# [13] = molecular target: T9, ERF (Homo sapiens, UniProt P50548 1-548)
# T9 sequence: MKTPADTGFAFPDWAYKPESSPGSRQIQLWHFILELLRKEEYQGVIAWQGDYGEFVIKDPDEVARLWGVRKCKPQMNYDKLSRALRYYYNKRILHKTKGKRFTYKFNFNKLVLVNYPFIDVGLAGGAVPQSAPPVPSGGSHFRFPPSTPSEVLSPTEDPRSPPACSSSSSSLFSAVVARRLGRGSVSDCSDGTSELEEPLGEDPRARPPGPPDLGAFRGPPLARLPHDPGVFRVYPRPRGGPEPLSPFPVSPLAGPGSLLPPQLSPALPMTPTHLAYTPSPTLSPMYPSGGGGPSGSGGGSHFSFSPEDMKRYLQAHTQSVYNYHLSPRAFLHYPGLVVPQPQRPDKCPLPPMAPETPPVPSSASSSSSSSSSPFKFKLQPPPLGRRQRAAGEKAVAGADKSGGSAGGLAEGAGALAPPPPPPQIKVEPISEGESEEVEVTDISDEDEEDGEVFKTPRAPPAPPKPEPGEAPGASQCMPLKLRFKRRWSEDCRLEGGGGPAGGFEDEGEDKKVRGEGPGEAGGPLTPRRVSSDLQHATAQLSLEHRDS
# Procedure, shortened: as §1
# [14] = molecular target: T10, ETV3L (Homo sapiens, UniProt Q6ZN32 1-361)
# T10 sequence: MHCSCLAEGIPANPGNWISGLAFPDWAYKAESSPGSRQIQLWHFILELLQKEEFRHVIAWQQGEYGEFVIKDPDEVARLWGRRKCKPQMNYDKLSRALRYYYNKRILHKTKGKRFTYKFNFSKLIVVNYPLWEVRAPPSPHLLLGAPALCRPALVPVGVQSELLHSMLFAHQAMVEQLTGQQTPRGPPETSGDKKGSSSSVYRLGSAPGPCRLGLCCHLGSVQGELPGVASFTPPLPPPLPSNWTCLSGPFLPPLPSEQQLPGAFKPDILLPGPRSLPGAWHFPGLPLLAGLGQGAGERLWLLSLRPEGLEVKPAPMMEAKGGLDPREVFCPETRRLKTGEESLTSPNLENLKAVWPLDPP
# Procedure, shortened: as §1
# [15] = molecular target: T11, ETS2 (Homo sapiens, UniProt P15036 1-469)
# T11 sequence: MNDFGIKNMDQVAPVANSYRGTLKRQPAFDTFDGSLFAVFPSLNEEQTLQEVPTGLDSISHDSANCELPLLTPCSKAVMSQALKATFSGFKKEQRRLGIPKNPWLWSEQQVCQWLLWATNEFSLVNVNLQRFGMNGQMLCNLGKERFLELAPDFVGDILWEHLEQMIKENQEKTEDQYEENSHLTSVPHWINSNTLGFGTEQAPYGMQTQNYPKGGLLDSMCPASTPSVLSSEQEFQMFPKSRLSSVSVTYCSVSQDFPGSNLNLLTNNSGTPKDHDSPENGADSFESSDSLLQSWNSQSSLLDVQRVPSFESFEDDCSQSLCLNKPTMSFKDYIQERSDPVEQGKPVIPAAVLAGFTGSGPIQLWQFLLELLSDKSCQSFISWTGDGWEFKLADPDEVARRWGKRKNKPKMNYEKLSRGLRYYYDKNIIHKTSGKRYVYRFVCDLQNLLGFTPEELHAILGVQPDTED
# Procedure, shortened: as §1
# [16] = molecular target: T12, ETV7 (Homo sapiens, UniProt Q9Y603 1-341)
# T12 sequence: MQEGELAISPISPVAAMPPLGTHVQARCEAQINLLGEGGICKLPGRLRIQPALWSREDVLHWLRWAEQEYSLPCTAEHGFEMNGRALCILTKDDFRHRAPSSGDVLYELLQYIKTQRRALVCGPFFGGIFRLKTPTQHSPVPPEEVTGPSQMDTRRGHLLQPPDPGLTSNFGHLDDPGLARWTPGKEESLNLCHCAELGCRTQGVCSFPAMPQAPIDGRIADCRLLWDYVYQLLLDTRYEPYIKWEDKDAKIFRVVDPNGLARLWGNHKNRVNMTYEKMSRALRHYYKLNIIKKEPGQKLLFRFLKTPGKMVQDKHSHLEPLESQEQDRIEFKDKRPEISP
# Procedure, shortened: as §1
# [17] = molecular target: T13, ETV3 (Homo sapiens, UniProt P41162-2 1-143)
# T13 sequence: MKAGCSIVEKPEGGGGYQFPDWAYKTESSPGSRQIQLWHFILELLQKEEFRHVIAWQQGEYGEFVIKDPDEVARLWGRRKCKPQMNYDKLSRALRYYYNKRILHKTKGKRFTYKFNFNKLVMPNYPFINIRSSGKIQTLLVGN
# Procedure, shortened: as §1
# [18] = molecular target: ETV6 (Homo sapiens, UniProt P41212 1-452)
# Procedure, shortened: as §1
# Chain of SPIB (Q01892 whole entry): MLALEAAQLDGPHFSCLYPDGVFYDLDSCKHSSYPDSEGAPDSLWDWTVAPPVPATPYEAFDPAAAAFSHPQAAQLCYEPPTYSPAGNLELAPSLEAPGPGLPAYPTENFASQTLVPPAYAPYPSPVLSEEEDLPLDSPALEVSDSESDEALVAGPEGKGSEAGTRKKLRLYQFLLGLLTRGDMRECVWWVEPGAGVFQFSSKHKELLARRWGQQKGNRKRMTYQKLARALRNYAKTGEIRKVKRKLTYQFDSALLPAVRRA
# Chain of ELF1 (P32519 whole entry): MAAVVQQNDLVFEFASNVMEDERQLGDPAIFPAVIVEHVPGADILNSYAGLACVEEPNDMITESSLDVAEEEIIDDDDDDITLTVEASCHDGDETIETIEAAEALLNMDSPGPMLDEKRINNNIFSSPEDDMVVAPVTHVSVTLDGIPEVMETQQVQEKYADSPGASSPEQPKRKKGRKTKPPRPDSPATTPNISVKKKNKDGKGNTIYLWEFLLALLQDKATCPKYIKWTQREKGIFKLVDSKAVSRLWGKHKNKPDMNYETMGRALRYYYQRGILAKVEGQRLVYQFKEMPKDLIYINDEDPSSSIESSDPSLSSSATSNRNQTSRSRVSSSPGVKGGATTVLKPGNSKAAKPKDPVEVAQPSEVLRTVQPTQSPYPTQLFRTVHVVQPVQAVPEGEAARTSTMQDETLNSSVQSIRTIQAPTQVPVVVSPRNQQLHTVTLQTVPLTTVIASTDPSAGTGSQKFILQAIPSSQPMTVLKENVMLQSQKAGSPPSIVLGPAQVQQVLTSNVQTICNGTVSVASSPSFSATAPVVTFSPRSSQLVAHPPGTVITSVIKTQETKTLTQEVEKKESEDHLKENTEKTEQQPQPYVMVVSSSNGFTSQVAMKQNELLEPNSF
# Chain of ETV6 (P41212 whole entry): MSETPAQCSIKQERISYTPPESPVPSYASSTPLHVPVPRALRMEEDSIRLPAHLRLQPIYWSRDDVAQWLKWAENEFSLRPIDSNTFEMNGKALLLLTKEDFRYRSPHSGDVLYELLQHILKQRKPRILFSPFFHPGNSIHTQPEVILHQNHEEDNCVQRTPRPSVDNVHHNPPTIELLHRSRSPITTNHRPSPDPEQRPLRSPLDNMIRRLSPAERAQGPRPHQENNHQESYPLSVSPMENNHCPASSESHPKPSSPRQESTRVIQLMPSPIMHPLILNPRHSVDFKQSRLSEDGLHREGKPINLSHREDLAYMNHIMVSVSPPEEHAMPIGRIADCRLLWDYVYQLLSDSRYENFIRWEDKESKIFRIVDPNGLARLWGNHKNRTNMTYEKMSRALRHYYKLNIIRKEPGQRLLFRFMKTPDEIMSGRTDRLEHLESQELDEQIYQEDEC
# Chain of ELF4 (Q99607 whole entry): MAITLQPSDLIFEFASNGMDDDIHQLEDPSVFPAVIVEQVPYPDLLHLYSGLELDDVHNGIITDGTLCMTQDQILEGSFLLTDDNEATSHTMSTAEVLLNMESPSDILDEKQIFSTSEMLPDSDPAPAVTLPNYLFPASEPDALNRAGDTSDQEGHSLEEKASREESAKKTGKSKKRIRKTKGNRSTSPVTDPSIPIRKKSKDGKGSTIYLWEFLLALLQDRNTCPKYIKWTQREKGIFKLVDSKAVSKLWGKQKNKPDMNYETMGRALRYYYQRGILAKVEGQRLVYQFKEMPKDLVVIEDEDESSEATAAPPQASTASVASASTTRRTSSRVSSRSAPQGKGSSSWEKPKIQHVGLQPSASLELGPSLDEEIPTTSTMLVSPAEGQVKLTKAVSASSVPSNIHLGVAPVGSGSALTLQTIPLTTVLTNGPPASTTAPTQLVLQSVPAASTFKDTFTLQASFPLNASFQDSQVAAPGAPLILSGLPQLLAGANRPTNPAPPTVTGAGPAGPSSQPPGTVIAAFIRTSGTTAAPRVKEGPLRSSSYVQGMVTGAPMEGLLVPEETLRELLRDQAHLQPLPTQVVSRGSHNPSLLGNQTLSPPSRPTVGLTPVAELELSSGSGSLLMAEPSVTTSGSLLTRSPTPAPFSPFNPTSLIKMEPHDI
# Chain of ETV1 (P50549 whole entry): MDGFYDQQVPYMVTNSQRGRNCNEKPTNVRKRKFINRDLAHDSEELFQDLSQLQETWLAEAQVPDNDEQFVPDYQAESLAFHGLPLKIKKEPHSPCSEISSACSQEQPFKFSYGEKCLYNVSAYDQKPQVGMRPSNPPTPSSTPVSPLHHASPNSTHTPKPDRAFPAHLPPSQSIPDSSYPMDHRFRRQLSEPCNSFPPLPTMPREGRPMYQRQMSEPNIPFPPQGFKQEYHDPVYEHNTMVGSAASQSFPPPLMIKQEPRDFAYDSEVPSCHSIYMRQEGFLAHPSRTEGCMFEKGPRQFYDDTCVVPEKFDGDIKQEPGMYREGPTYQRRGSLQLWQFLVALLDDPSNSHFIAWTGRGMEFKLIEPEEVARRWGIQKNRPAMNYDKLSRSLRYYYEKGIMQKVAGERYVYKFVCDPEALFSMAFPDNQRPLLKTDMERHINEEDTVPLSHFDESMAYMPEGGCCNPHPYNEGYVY
sequence,measurement,setting,value
GTTTGC,binding signal,[1],"1.06 fold enrichment (6-mer frequency, TF over GST control)"
same,binding signal,[2],"1.11 fold enrichment (6-mer frequency, TF over GST control)"
same,binding signal,[3],"1.04 fold enrichment (6-mer frequency, TF over GST control)"
same,binding signal,[4],"1.02 fold enrichment (6-mer frequency, TF over GST control)"
same,binding signal,[5],"1.11 fold enrichment (6-mer frequency, TF over GST control)"
same,binding signal,[6],"1.07 fold enrichment (6-mer frequency, TF over GST control)"
same,binding signal,[7],"1.12 fold enrichment (6-mer frequency, TF over GST control)"
same,binding signal,[8],"1.2 fold enrichment (6-mer frequency, TF over GST control)"
same,binding signal,[9],"1.15 fold enrichment (6-mer frequency, TF over GST control)"
same,binding signal,[10],"1.17 fold enrichment (6-mer frequency, TF over GST control)"
same,binding signal,[11],"1.23 fold enrichment (6-mer frequency, TF over GST control)"
same,binding signal,[12],"1.14 fold enrichment (6-mer frequency, TF over GST control)"
same,binding signal,[13],"1.1 fold enrichment (6-mer frequency, TF over GST control)"
same,binding signal,[14],"1.05 fold enrichment (6-mer frequency, TF over GST control)"
same,binding signal,[15],"1.08 fold enrichment (6-mer frequency, TF over GST control)"
same,binding signal,[16],"1.01 fold enrichment (6-mer frequency, TF over GST control)"
same,binding signal,[17],"1.1 fold enrichment (6-mer frequency, TF over GST control)"
same,binding signal,[18],"1.02 fold enrichment (6-mer frequency, TF over GST control)"
